Measurements as given in PubChem BioAssay.
The source made the active and inactive calls. Unless noted, no rule for the calls is given here.

Key:
[1] = HepG2 liver cancer cell viability effects, profiling panel, resazurin fluorescence, 24 h, PK04 Diversity Set (AID 1172); settings: higher = more signal
[2] = basal S. cerevisiae growth modulation, no modifier, primary screen, OD600, strain BY4716, 24 h, basal condition (AID 1173); settings: OD600, 24 h, higher = more signal, called active from +8 up or from −8 down
[3] = MM1S myeloma cell viability, profiling panel, resazurin fluorescence, basal, 24 h, PK04 Diversity Set (AID 1174); settings: higher = more signal, called active from +8 up or from −8 down;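 also: MM1S multiple myeloma cell line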
[4] = target: Dihydroorotate dehydrogenase (quinone), mitochondrial (Plasmodium falciparum (isolate 3D7)) (UniProt Q08210); assay: PfDHODH enzyme inhibitors, primary screen, biochemical, C-terminal His tag, absorbance 600 nm (AID 1175); settings: DCIP absorbance 600 nm, higher = more signal, called active from +8 up or from −8 down;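 also: recombinant parasite enzyme with a five histidine tag at its C terminus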
Sequence of Dihydroorotate dehydrogenase (quinone), mitochondrial (Plasmodium falciparum (isolate 3D7)) (Q08210 whole entry, looked up): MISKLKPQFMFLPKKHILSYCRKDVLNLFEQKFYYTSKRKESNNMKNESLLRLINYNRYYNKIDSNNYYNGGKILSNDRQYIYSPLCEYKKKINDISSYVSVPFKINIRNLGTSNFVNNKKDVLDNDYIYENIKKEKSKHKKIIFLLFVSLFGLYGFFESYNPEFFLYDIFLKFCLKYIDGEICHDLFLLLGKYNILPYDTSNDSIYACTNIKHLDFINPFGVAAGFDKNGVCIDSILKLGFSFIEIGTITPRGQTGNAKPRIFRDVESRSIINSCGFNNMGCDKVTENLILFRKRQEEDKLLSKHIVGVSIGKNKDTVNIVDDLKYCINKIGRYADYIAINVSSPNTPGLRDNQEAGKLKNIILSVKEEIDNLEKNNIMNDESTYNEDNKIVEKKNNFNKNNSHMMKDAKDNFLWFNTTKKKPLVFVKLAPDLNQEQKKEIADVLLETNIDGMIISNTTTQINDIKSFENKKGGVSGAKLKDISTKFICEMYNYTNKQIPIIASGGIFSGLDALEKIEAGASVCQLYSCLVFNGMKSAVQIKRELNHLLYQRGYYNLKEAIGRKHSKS

[5] = P. aeruginosa biofilm formation inhibitors, primary screen, strain PAO1, LB-PBS medium, absorbance 600 nm (AID 1176); settings: P. aeruginosa PAO1 growth/biofilm, A600, 12 h; higher = more signal
[6] = S. cerevisiae RM11-1a growth modifiers, primary screen, strain RM11-1a, OD600, basal, 24 h (AID 1177); settings: OD600, 24 h, higher = more signal, called active from +8 up or from −8 down;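 also: cultures grown under basal conditions with no added stressor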
[7] = E. coli acrAB mutant growth effects, primary screen, E. coli filamentation inducers, strain DRC39, OD650, 24 h (AID 1178); settings: higher = more signal, called active from +8 up or from −8 down;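 also: growth measured as culture turbidity by optical density at 650 nm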
[8] = E. coli acrAB mutant growth effects, primary screen, E. coli filamentation inducers, strain DRC39, OD650, 48 h (AID 1179);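 also: screen aims at cell division blockers that make cells filament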; settings: E. coli DRC39 delta-acrAB growth, higher = more signal, called active from +8 up or from −8 down
[9] = RPMI8226 myeloma cell viability, profiling panel, resazurin fluorescence, basal, 24 h, PK04 Diversity Set (AID 1180); settings: higher = more signal;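 also: RPMI8826 multiple myeloma cell line at 5000 cells per well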
[10] = target: E3 ubiquitin-protein ligase XIAP (Homo sapiens) (UniProt P98170); assay: XIAP binders, primary screen, biophysical, small-molecule microarray, fluorescence 635 nm (AID 1181); settings: small-molecule microarray binding, higher = more signal;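 also: score merges 667 nm emission and signal to noise over triplicate slides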
Sequence of E3 ubiquitin-protein ligase XIAP (Homo sapiens) (P98170 whole entry, looked up): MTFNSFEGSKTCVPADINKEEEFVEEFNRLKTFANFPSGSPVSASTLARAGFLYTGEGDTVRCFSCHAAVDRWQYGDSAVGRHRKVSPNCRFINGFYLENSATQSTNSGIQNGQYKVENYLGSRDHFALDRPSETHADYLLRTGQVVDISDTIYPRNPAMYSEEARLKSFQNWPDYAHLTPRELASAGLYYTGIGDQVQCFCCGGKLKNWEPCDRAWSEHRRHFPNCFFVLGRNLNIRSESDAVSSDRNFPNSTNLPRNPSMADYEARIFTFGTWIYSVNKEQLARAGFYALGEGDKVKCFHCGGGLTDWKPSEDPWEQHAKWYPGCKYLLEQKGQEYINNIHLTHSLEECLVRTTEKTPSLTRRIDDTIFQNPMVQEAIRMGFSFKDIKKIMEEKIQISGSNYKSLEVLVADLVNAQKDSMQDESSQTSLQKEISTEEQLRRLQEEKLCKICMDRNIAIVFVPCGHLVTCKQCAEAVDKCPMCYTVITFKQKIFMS

[11] = tested on: XIP peptide (Xip251-270) binding; assay: small-molecule binders of XIP peptide, primary screen, biochemical, small-molecule microarray, fluorescence 635/667 nm, 0.1 µg/mL protein (AID 1182); settings: fluorescent protein binding, 635 nm, higher = more signal, called active from +8 up or from −8 down
XIP peptide (Xip251-270) = assay: small-molecule binders of XIP peptide, primary screen, biochemical, small-molecule microarray, fluorescence 635/667 nm, 0.5 µg/mL protein (AID 1183); settings: small-molecule microarray binding, fluorescence 635 nm; higher = more signal
[12] = Plasmodium falciparum growth inhibition, primary screen, strain 3D7, DAPI fluorescence, 100 nL (AID 1184);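 also: parasites grown inside human red blood cells in medium with human serum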; settings: P. falciparum 3D7 growth, 3 d, higher = more signal
[13] = target: Homeobox protein Hox-A13 (Mus musculus) (UniProt Q62424); assay: inhibitors of HoxA13-DNA binding, primary screen, biochemical, fluorescence polarization, labeled oligonucleotide (AID 1185); settings: 15 min, higher = more signal, called active from +8 up or from −8 down
Sequence of Homeobox protein Hox-A13 (Mus musculus) (Q62424 whole entry, looked up): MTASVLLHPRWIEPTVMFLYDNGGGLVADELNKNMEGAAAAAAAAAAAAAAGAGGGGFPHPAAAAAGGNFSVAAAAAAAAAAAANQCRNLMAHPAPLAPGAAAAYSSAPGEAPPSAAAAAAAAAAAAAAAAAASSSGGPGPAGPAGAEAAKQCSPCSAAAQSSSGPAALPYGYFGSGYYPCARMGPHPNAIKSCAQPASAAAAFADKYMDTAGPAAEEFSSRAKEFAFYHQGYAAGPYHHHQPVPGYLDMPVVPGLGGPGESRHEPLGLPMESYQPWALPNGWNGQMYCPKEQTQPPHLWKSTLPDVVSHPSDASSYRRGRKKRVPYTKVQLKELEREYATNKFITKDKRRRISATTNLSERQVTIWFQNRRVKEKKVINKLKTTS

[14] = inhibitors of hydroxyurea-induced Chk1 phosphorylation, primary screen, imaging, HeLa, phospho-Chk1 antibody, percent positive cells (AID 1186); settings: hydroxyurea-induced phospho-Chk1 immunofluorescence imaging, higher = more signal
[15] = inhibitors of hydroxyurea-induced Chk1 phosphorylation, primary screen, imaging, HeLa, phospho-Chk1 nuclear intensity (AID 1187); settings: hydroxyurea-induced phospho-Chk1 immunofluorescence imaging, higher = more signal

Row | Compound | z-score [1] | z-score [2] | z-score [3] | composite z-score [4] | z-score [5] | z-score [6] | z-score [7] | z-score [8] | z-score [9] | composite z-score [10] | composite z-score [11] | composite z-score (XIP peptide (Xip251-270)) | z-score [12] | z-score [13] | z-score [14] | z-score [15]
1 | COc1ccc([Si](C)(C)[C@H]2[C@H](CC(=O)N(CCO)Cc3ccccc3)O[C@@]3(C(=O)N(Cc4cccc(N5C(=O)c6cccc7cccc5c67)c4)c4ccccc43)[C@@H]2C)cc1 | -0.101 | 0.476 (inactive) | -3.19 (inactive) | -2.98 (inactive) | 1.98 (inactive) | 0.768 (inactive) | 0.67 (inactive) | 0.865 (inactive) | -2.93 | 0.0564 | 0.719 (inactive) | 0.6 | -2.72 | -1.4 (inactive) | -1.31 (inactive) | -1.11 (inactive)
2 | COc1c(C)cc(-c2cc3c(c(-c4ccccc4)n2)[Si](C(C)C)(C(C)C)O[C@H]3c2ccccc2)cc1C | -0.315 | -0.0888 (inactive) | -0.477 (inactive) | -1.21 (inactive) | 0.161 (inactive) | -1.33 (inactive) | -0.102 (inactive) | -0.446 (inactive) | -0.327 | -0.0186 | 0.648 (inactive) | -0.029 | -2.88 | -0.742 (inactive) | -0.59 (inactive) | -0.492 (inactive)
3 | C[N+](C)(C)CCCCNC(=O)[C@H]1C[C@H]2C(=O)N3CCC[C@H]3C(=O)N2[C@H]1c1ccc(O)cc1 | 0.0897 | 1.06 (inactive) | -1.13 (inactive) | -30.3 (active) | 0.146 (inactive) | 0.266 (inactive) | 0.0346 (inactive) | -0.322 (inactive) | -0.977 | 0.455 | 1.36 (inactive) | 0.806 | -0.0706 | -0.675 (inactive) | 0.0919 (inactive) | -0.206 (inactive)
4 | [N-]=[N+]=NCc1ccccc1[C@H]1OC(c2ccc(OCCCO)cc2)=N[C@@]1(Cc1ccccc1)C(=O)O | 1.31 | -3.06 (inactive) | -0.967 (inactive) | -0.055 (inactive) | -0.0862 (inactive) | 0.816 (inactive) | -1.13 (inactive) | -0.835 (inactive) | 0.273 | -0.205 | 0.419 (inactive) | 0.652 | 0.45 | -5.05 (inactive) | -0.594 (inactive) | -1.1 (inactive)
5 | C=C[C@H](C)[C@H](O)c1ccc(OCCO)cc1 | 0.847 | -1.4 (inactive) | 0.867 (inactive) | 0.257 (inactive) | 0.261 (inactive) | 0.349 (inactive) | 0.74 (inactive) | 0.715 (inactive) | -1.9 | -0.115 | -0.199 (inactive) | -0.143 | -0.996 | -0.499 (inactive) | -0.82 (inactive) | -0.216 (inactive)
6 | CN(C)CCCC[C@@H]1NC(=O)[C@@H]2C[C@H](C(=O)NCCCCCN)[C@H](c3ccc(O)cc3)N2C1=O | -0.24 | -0.235 (inactive) | -0.507 (inactive) | -1.33 (inactive) | -0.0491 (inactive) | -0.361 (inactive) | 0.591 (inactive) | 1.09 (inactive) | -0.948 | -0.134 | 0.633 (inactive) | 0.433 | 0.336 | -1.21 (inactive) | -0.538 (inactive) | -0.472 (inactive)
7 | COc1ccc(C(=O)Nc2cccc(CN3C(=O)[C@@]4(O[C@@H](CC(=O)N5Cc6ccccc6C[C@H]5CO)[C@H]([Si](C)(C)c5ccc(OC)cc5)[C@H]4C)c4ccccc43)c2)cc1 | -0.79 | 0.147 (inactive) | -3.05 (inactive) | -4.98 (inactive) | 1.42 (inactive) | 1.91 (inactive) | 0.978 (inactive) | 0.621 (inactive) | -1.99 | -0.0525 | 1.44 (inactive) | 0.698 | -2.64 | -3.18 (inactive) | -0.0924 (inactive) | 0.071 (inactive)
8 | O=C1O[C@H](c2ccccc2)[C@H](c2ccccc2)N2[C@H]1[C@@H](C(=O)NC[C@H](O)c1ccccc1)[C@]1(C(=O)Nc3ccc(C#CC4=CCCCC4)cc31)[C@H]2c1ccc(O)cc1 | -0.654 | -0.48 (inactive) | -1.78 (inactive) | -2.16 (inactive) | 2.02 (inactive) | 1.62 (inactive) | 0.146 (inactive) | 0.165 (inactive) | -3.63 | -0.124 | 0.447 (inactive) | 0.766 | -1.53 | 0.685 (inactive) | 0.577 (inactive) | 1.25 (inactive)
9 | Cc1ccc(S[C@]2(C(=O)NCc3ccccc3)CC(=O)N(Cc3cc(C(F)(F)F)cc(C(F)(F)F)c3)[C@@H]2c2ccc(CO)cc2)cc1 | -0.417 | -0.248 (inactive) | 0.133 (inactive) | 1.01 (inactive) | 0.711 (inactive) | 1.43 (inactive) | -0.244 (inactive) | -0.532 (inactive) | 0.14 | -0.228 | -0.384 (inactive) | 0.365 | -0.398 | -2.38 (inactive) | 0.199 (inactive) | 0.311 (inactive)
